# Experimental data as given in ChEMBL document CHEMBL4513216, “Probing the Open Global Health Chemical Diversity Library for Multistage-Active Starting Points for Next-Generation Antimalarials” (ACS Infect Dis, 2020).
# Among all 68,000 compounds or so, about 2,700 (4%) showed an effect of 50% or more. For the sample, strong results were picked, then their nearest neighbours and some compounds at random.
# Tested on: Plasmodium berghei
# Assay: Screen against P. berghei liver stage (PbLuc), transformed with Luciferase, at 2uM
# Type: functional, HepG2
# Conditions: tested at 2 uM
row,SMILES,INHIBITION
1,O=C(O)c1cccnc1N1CCN(Cc2ccc(F)cc2)C(CCO)C1 (stereo not drawn),78.43%
2,CO[C@H]1CC[C@H]2[C@H]1OCCN2CCOCc1ccccc1,-4.99%
3,CSC1(CNC(=O)NCc2sccc2C)CCOCC1,13.58%
4,Cc1cnn(C2CCCN(C(=O)c3ccc(NC4CC4)nc3)C2)c1 (stereo not drawn),72.31%
5,Cn1nc(Br)c2c(NCCS(N)(=O)=O)ncnc21,20.21%
6,c1coc(CN2CCn3c(COCC4CC4)nnc3C2)c1,-0.24%
7,O=C1CC2(CCN(c3nncs3)C2)CN1c1cccc(F)c1 (stereo not drawn),21.75%
8,Cc1cc(CNCCNS(C)(=O)=O)sc1Br,20.76%
9,CN(Cc1nnc(C2CC2)n1C)C1CCN(CCc2ccncc2)C1 (stereo not drawn),-0.45%
10,CC(C)n1nc2c(cc1=O)CN(c1ncnc3sccc13)CC2,-35.16%
11,Cc1nnc2n1CCN(CC(=O)N1CCc3ccccc3C1)C2,36.64%
12,Cc1ncsc1CCC(=O)NC1CCN(c2ncccc2C#N)CC1,51.81%
13,O=C(Cn1ccc2cc(Br)ccc21)NCc1ccc(C(=O)O)cc1,18.15%
14,Cc1nc(NC(=O)c2c(-n3cnnn3)sc3c2CCC3)sc1C,10.71%
15,Cc1nc(C)n(CC2CCCN(Cc3cn4c(C)cccc4n3)C2)n1 (stereo not drawn),60.64%
16,c1cc(CNCC2OCCc3cn(CC4CCOCC4)nc32)ccn1 (stereo not drawn),-66.93%
17,O=C(N[C@@H]1CCC[C@@H](N2CCOCC2)[C@@H]1O)c1cc2ccccc2[nH]1,8.26%
18,CN1CCC(c2cccc(NCc3nccn3C)n2)CC1,29.25%
19,CCN(CC)C(=O)COc1ccnc2cc(OC)ccc12,50.42%
20,CCc1cc(NCCNc2ccncc2C)n2nc(C)c(C)c2n1,-7.77%
21,COc1ccccc1CNC(C)c1ccc(-n2ccnc2)cc1 (stereo not drawn),18.85%
22,CCCc1nc(CNCC2CCCN2c2cccnn2)no1 (stereo not drawn),19.76%

row,SMILES,INHIBITION
1,Cc1ccc(CN2CC[C@H]3C[C@H](C(=O)N(C)C)O[C@H]3C2)cc1,22.5%
2,Cc1ccsc1CN(C)C(=O)Cn1nc(-c2ccc(F)cc2)oc1=O,51.99%
3,N#Cc1cccc(CNC(=O)NC2CCN(CC(F)F)CC2)c1,67.51%
4,COc1nccc(C(F)(F)F)c1C(=O)O,-16.59%
5,COc1ccnc(N2C[C@H]3CC[C@@H](C2)N(CC2CC2)C3)n1,57.41%
6,Cc1nc(N2CCN(C(=O)c3ccsc3)CC2)c2cnn(C)c2n1,42.11%
7,CNC(=O)C1(c2cnccn2)CCCN1C(=O)c1ccn(C)n1 (stereo not drawn),43.89%
8,N#Cc1cccc(N2CCC3(CCC(=O)N(CCCO)C3)CC2)n1,58.18%
9,COCc1cn(C2CCN(C(=O)Cc3ccsc3)CC2)nn1,53.98%
10,Cc1cnn(C2CCCN(C(=O)c3ccn(C)c(=O)c3)C2)c1 (stereo not drawn),16.51%
11,CCC(=O)N1CCN(Cc2cnc(C)nc2)[C@H]2CS(=O)(=O)C[C@H]21,-36.29%
12,CNc1cc(C2CCCN2C(=O)c2ccc(=O)[nH]n2)ccn1 (stereo not drawn),51.88%
13,CN(Cc1n[nH]c2c1CCCC2)c1cc(N2CCOCC2)nc(N)n1,-32.88%
14,CC(C)(C)n1ncc2c1NC(=O)CC2c1ccc(C#N)cc1 (stereo not drawn),7.42%
15,CSc1ccc(C(=O)C2CCCN(C(=O)Cn3cnnn3)C2)cc1 (stereo not drawn),41.68%
16,COC(=O)c1ccc(S(=O)(=O)N(C)CC(N)=O)c(Cl)c1,-3.54%
17,Cc1ccc(O)c(C(=O)N2CCOCC2c2c(C)nn(C)c2C)c1 (stereo not drawn),60.71%
18,CN(CCCN1CCCC1)[C@@H]1c2ccccc2C2(CCNCC2)[C@H]1O,9.18%
19,Cc1ccc(CN(CCCn2ccnc2)Cc2cc(F)ccc2F)s1,20.71%
20,c1ccc(NCc2ccc(Cn3ccnc3)cc2)nc1,17.64%
21,Cc1cc(C)nc(C2CCN(C(=O)CCn3nnc4ccccc43)C2)n1 (stereo not drawn),13.22%
22,O=C(CC1CCCC1)NCCS(=O)(=O)N1CCN(c2ccccn2)CC1,-40%

row,SMILES,INHIBITION
1,Cc1ncc(CN2CCCC(c3nc4ccccc4n3C(C)C)C2)s1 (stereo not drawn),61.57%
2,Cc1ccc2c(c1)c(CNC(=O)C1CCN(C(=O)C3CC3)CC1)nn2C,-13.72%
3,O=C(c1ccccn1)N1C[C@@H]2OCC(=O)N(CC3CCCCC3)[C@@H]2C1,56.16%
4,Cc1cccc(CN2CCC3(CCCN(C(=O)N4CCCC4)C3)C2=O)n1 (stereo not drawn),-9.14%
5,C1CCC(CO[C@@H]2CC[C@H]3[C@H]2OCCN3CC2CCOCC2)C1,42.01%
6,CCCC12CN3CC(C)(CN(C1)C3c1[nH]c(=O)[nH]c(=O)c1C)C2=O (stereo not drawn),16.49%
7,COc1cccc(CC(=O)NC(C)c2nc3cccnc3n2C(C)C)c1 (stereo not drawn),74.83%
8,Cc1ncc(CNC(=O)c2oc3ccccc3c2CN(C)C)s1,-21.47%
9,CC(=O)N1CCN(Cc2csc(-c3cnn(C)c3)n2)CC1,-6.3%
10,Cc1nc(-c2ccoc2)n(CC(=O)NCC(C)C)c1C,19.53%
11,CN(C)S(=O)(=O)N1CC[C@]2(O)CCN(c3cc(C#N)ccn3)C[C@@H]2C1,57.68%
12,COCCN1C[C@H]2CN(C(=O)c3ccc4c(c3)OCO4)CCN2C1=O,-2.66%
13,CCN(CC)C1(Cc2cc(CC(C)C)on2)COC1,32.59%
14,CS(=O)(=O)N[C@@H]1CN(Cc2ccccc2)C[C@@H]2CCCO[C@@H]21,14.39%
15,CCc1ccc(CN(C)Cc2nc(COc3ccccc3)no2)nc1,64.2%
16,C1CC(CN2CCc3c(nnn3CC3CC3)C2COCC2CC2)C1 (stereo not drawn),-38.23%
17,CC(C)S(=O)(=O)NCC1CCCN(C(=O)c2ccc3c(c2)OCCO3)C1 (stereo not drawn),21.39%
18,COc1cccc(CCNCc2c(C)nn(C)c2N(C)C)c1,67.59%
19,CCn1nc(C)cc1C(=O)N1C[C@@H](CN(C)C)[C@@H](CO)C1,31.31%
20,CC(=O)NC(Cc1c[nH]c2cc(F)ccc12)C(=O)Nc1cnn(C)c1 (stereo not drawn),11.32%
21,Cc1noc(C)c1S(=O)(=O)N1CCC(Oc2ccccn2)CC1,-11.22%
22,N#Cc1cc(F)c(N2CCC(NS(=O)(=O)c3cccs3)CC2)c(F)c1,24.17%

row,SMILES,INHIBITION
1,Cc1ccccc1CN(CCN(C)C)Cc1ccccc1C(=O)O,4.12%
2,CC(C)NC(=O)O[C@H]1COCCN(c2nc3ccccc3s2)C1,41.93%
3,Cc1nc(C)n(CC2CCCCN2CC(=O)Nc2nnc(C)s2)n1 (stereo not drawn),19.97%
4,CCOC(=O)c1cc2n(n1)CCCO2,4.95%
5,O=C1CC[C@@H](C(=O)N2CCC(Cn3cc(C4CCCCC4)nn3)CC2)N1,17.61%
6,Cc1noc(C)c1S(=O)(=O)N1CCC(Oc2cccnn2)CC1,-12.23%
7,Cc1noc(CNc2ccc(OC(F)F)cc2OC(F)F)n1,57.23%
8,Cc1ccc(CN2CCCC3(CCN(Cc4ccoc4)CC3)C2)cc1,78.88%
9,COCCN1C(=O)CCC12CCC(NCc1ccc(OC)cc1)CC2 (stereo not drawn),25.43%
10,O=C1NC2(CCN(C(=O)N3CCOCC3)CC2)CC1c1cccnc1 (stereo not drawn),78.29%
11,Cc1csc(CCNC(=O)c2cc3c(nc2O)CCC(C)C3)n1 (stereo not drawn),-46.57%
12,Cc1ccc(N2CCCC(NCc3cccc4c3OCO4)C2)nn1 (stereo not drawn),56.02%
13,c1cncc(CN2CCn3cc(Cn4cccn4)nc3C2)c1,15.39%
14,CCN1CCC(Cn2ccc3ccc(C(=O)OC)cc3c2=O)C1 (stereo not drawn),39.26%
15,c1ccc(C2CCCCN2Cc2nc(-c3cnccn3)no2)nc1 (stereo not drawn),6.92%
16,C1=CCN(c2nc(CC3CC3)nc3c2CCN(C2CCOCC2)CC3)C1,-59.35%
17,Cc1nc(CN2CCCC(NCCCOc3ccc(F)cc3)C2)no1 (stereo not drawn),4.18%
18,CC(C)Cc1noc(CN(C)C2CCS(=O)(=O)C2)n1 (stereo not drawn),-12.52%
19,CO[C@H]1CN(C(=O)c2cccc(C)n2)CC[C@@]12CCCO2,19.91%
20,Cc1cccc(CN2CCC3(CC2)NC(=O)C[C@H]3c2cnn(C)c2)n1,14.65%
21,CCn1cc(NC(=O)C2CCN(CC(=O)NC(C)(C)CC)CC2)cn1,7.13%
22,CNc1nc(N2CCN(Cc3ccsc3)C(CCO)C2)nc2c1CCC2 (stereo not drawn),35.43%

row,SMILES,INHIBITION
1,c1c(CN2CCCCC2)nc2n1CCN(CC1CC1)C2,7.13%
2,COc1cccc(-c2noc(C3CCN(CC4CCCCC4)C3)n2)c1 (stereo not drawn),30.29%
3,O=C(NCc1cnc2n1CCN(CC1CCOCC1)C2)c1ccno1,-14.52%
4,CCOc1ccc(NC(=O)N2CCOC(C(N)=O)C2)cc1Cl (stereo not drawn),51.4%
5,OC1(CNc2ccc(F)cc2)CCNCC1,8.5%
6,COC(=O)CNC(=O)c1sccc1N(C)S(=O)(=O)c1ccc(Cl)cc1,3.38%
7,Cc1ncc(CN2CCOC(c3ccc(-c4ccccc4F)cn3)C2)s1 (stereo not drawn),48.08%
8,O=C(Cc1ccco1)N1C[C@H]2CCC[C@@]2(COc2cccnc2)C1,-75.76%
9,O=C(N1CCCC1)N1CCC(Nc2ccncn2)CC1,39.44%
10,CSc1ccc(C(=O)C2CCCN(C(=O)CCCn3cncn3)C2)cc1 (stereo not drawn),49.98%
11,O=S(=O)(Cc1ccccc1Cl)NCCCN1CCCC1,49.88%
12,CNS(=O)(=O)c1ccc(C(=O)NCCc2ccccn2)cc1,62.46%
13,Cc1nc(CNC(=O)NCCc2ccc(N(C)C)cc2)cs1,12.88%
14,COc1cccn(CC(=O)N(C)CCSC)c1=O,21.97%
15,Cc1cc(N2CCN(Cc3ccccc3)CC(O)C2)nc(N)n1 (stereo not drawn),24.44%
16,Cc1cc(C2CCCN2Cc2cccc(C(=O)Nc3nccs3)c2)no1 (stereo not drawn),2.7%
17,Fc1ccc(OCCCN2CCOC(Cn3cncn3)C2)cc1 (stereo not drawn),-20.71%
18,CCn1c(CC2CCN(C(=O)c3cc(C(C)C)nn3C)CC2)n[nH]c1=O,32.26%
19,CCc1c(C(=O)N2CCC3(CCCN(CCO)C3=O)C2)csc1C (stereo not drawn),40.64%
20,CCOc1ccc(CNCC(O)c2ccccc2)cc1Cl (stereo not drawn),38.61%
